The source of these data is PubChem BioAssay (Tox21).

Unmarked numbers belong to inactive results. Inconclusive results are not listed. The source made the active and inactive calls. Unless noted, the call rests on the fitted dose curve; in most records, active means well fitted curve in the direction sought with a large enough effect in the repeat runs; inconclusive means weak or mixed curves; inactive means no such curve, though single readings can be large; an effect the other way counts as inactive or inconclusive.

Test [1] in a line: qHTS assay to identify small molecule agonists of the sonic hedgehog signaling (Shh) pathway (AID 1259368; calls by dose curve;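 further: NIH/3T3-derived 3T3Gli1-Luc cells carrying a stable Gli1-driven firefly luciferase reporter; series mostly up to about 92 µM; nearly all actives have a fitted effect of over 15% in size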). An outline of the steps: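 Luminescence was read after 30 min at room temperature with luciferase reagent. Before that, 3T3Gli1-Luc cells (NIH/3T3 clone, stable Gli1-Luc reporter; 2,000/well) were exposed to compounds for 24 hr at 37C, 5% CO2, compounds being added 4 hr post-plating.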
On the technique in general: Quantitative high-throughput screening tests each substance at several concentrations.

Test [2] in a line: qHTS assay to identify small molecule antagonists of the sonic hedgehog signaling (Shh) pathway (AID 1259369; calls by dose curve; further: nearly all actives have a fitted effect of over 45% in size). In short, it runs like this:
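Antagonist mode: compound added to 3T3 Gli1-Luc cells followed by conditioned-medium stimulation, 24 h at 37 C, 5% CO2. Inhibition taken as loss of Gli1-driven luciferase luminescence.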

Test [3] has as its target Estrogen receptor beta (Homo sapiens) (UniProt Q92731). Briefly: qHTS assay to identify small molecule agonists of the estrogen receptor beta (ER-beta) signaling pathway (AID 1259377; active means well fitted activation curve with a large enough effect in the signal ratio in the repeat runs, not every such curve was filed as active; the % refers to the signal ratio). An outline of the steps:
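Screening used GripTite ER-beta-UAS-bla cells held in 2% charcoal-stripped FBS medium. After overnight (16 hr) compound incubation at 37C, beta-lactamase activity was detected with a FRET substrate by fluorescence.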

Test [4] shares this target. Briefly: qHTS assay to identify small molecule antagonists of the estrogen receptor beta (ER-beta) signaling pathway (AID 1259378; active means well fitted inhibition curve with a large enough effect in the signal ratio in the repeat runs, not every such curve was filed as active; the % refers to the signal ratio). In short, it runs like this:
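ER-beta-UAS-bla HEK293T (GripTite) cells in 2% charcoal-stripped FBS medium were preincubated 6 hr at 37C, dosed with compound, then stimulated with 1 nM E2 (final) for 16 hr; beta-lactamase reporter read by B/G FRET fluorescence after 2 hr substrate loading.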

A short description of test [5]: qHTS assay to identify small molecule agonists of the androgen receptor (AR) signaling pathway in the presence of an antagonist - cell viability counter screen (AID 1259379).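 Further: MDA-kb2 human breast cancer cells carrying an MMTV luciferase reporter; series mostly up to about 92 µM; nearly all actives have a fitted effect of over 25% in size.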 In short, it runs like this: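 Cytotoxicity counter-screen run in the same wells as the nilutamide-challenged (3.0 µM final) AR agonist assay in MDA-kb2 cells. Compounds tested at 15 concentrations for 16 h, 37 °C without CO2; CellTiter-Fluor fluorescence read.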

Test [6] can be described thus: qHTS assay to identify small molecule antagonists of the estrogen receptor beta (ER-beta) signaling pathway - cell viability counter screen (AID 1259382). Further: series mostly up to about 92 µM; nearly all actives have a fitted effect of over 55% in size. In short, it runs like this:
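Cytotoxicity was measured in the same wells by CellTiter-Glo luminescence after 30 min at room temperature. Cells were ER-beta-bla HEK293T in charcoal-stripped serum, given compound together with 1 nM E2 and incubated 16 h at 37C.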

The target in test [7] is Estrogen receptor (Homo sapiens) (UniProt P03372). Briefly: qHTS assay to identify small molecule agonists of the estrogen receptor alpha (ER-alpha) signaling pathway in the presence of an antagonist (AID 1259383; calls by dose curve; further: top concentration of the series differs between compounds; nearly all actives have a fitted effect of over 15% in size). An outline of the steps: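 Agonist-mode confirmation run in the presence of 10.0nM (final) ICI-182,780 antagonist. The reporter was ERE-driven luciferase in VM7Luc4E2 cells, grown in charcoal-stripped serum. Cells were exposed to 15-concentration compound series for 22hr, then ONE-Glo luminescence was read.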
Chain of Estrogen receptor (Homo sapiens) (P03372 whole entry, looked up): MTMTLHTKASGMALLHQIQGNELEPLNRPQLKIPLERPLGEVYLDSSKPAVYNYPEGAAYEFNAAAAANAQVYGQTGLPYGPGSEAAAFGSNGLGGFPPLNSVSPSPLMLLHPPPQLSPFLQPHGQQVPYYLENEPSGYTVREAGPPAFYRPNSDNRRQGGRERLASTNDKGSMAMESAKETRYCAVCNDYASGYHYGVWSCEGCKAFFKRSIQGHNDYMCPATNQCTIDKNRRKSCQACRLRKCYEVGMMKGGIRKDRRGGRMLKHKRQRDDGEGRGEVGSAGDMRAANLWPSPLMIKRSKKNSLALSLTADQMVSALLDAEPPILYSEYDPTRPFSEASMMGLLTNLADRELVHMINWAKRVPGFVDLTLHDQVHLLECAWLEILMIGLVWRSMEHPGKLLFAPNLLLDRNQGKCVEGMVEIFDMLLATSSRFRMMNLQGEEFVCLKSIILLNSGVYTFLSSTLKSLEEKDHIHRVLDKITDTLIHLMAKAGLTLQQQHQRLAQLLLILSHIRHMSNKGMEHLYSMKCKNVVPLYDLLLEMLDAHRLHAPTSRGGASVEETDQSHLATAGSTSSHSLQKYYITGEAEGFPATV

Test [8] is described as follows: qHTS assay to identify small molecule agonists or antagonists of the thyroid stimulating hormone receptor (TSHR) signaling pathway - wild type cell line counter screen (AID 1259384; calls by dose curve). In short, it runs like this: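 Wild-type HEK293 cells were plated 18 h at 37 C/5% CO2, pin-dosed with compound plus Ro20-1724 medium, held 30 min at room temperature, then given cAMP-d2 and anti-cAMP-cryptate; fluorescence was read after 1 h. Fifteen concentrations, triplicate.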

Test [9] has as its target Thyrotropin receptor (Homo sapiens) (UniProt P16473). The test is described as follows: qHTS assay to identify small molecule antagonists of the thyroid stimulating hormone receptor (TSHR) signaling pathway (AID 1259385; calls by dose curve; further: nearly all actives have a fitted effect of over 20% in size). An outline of the steps:
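TSHR-HEK293 cells were plated and held 18 h at 37C/5% CO2, then given compound plus Ro20-1724 and stimulated with TSH at 1.5 ng/mL final. After 30 min at room temperature, cAMP was detected with cAMP-d2/anti-cAMP-cryptate (1 h) by fluorescence.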

A short description of test [10]: qHTS assay to identify small molecule agonists of the estrogen receptor alpha (ER-alpha) signaling pathway in the presence of an antagonist - cell viability counter screen (AID 1259386). Further: series mostly up to about 92 µM; nearly all actives have a fitted effect of over 30% in size. An outline of the steps:
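Compounds tested at 15 concentrations for 22 h at 37C alongside 10.0nM (final) ICI-182,780 antagonist, in VM7Luc4E2 cells grown in phenol red-free, charcoal-stripped medium. Viability read by CellTiter-Fluor fluorescence after 1 h reagent incubation.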

Test [11] concerns the target Progesterone receptor (Homo sapiens) (UniProt P06401). Briefly: qHTS assay to identify small molecule antagonists of the progesterone receptor (PR) signaling pathway (AID 1346795; active means well fitted inhibition curve with a large enough effect in the signal ratio in the repeat runs, not every such curve was filed as active; the % refers to the signal ratio). In short, it runs like this:
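Screening used a GripTite HEK293T line with PR-responsive UAS-beta-lactamase. Cells were challenged with compound in the presence of 1 nM R5020 final for 16 hr at 37C; B/G FRET substrate, 2 hr room temperature, fluorescence.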

The nature of test [12]: qHTS assay to identify small molecule antagonists of the TGF-beta/Smad signaling pathway - cell viability counter screen (AID 1346824). Further: nearly all actives have a fitted effect of over 50% in size. An outline of the steps:
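SBE-bla HEK 293T cells were plated overnight at 37 C, then given compounds in DMSO plus TGF-beta1 (added as 0.25 ng/mL solution) for 5 hr. After the bla read, CellTiter-Glo was added to the same wells and luminescence read after 30 min at room temperature.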

A short description of test [13]: qHTS assay to identify small molecule agonists of the TGF-beta/Smad signaling pathway - cell viability counter screen (AID 1346829). Further: top concentration of the series differs between compounds; nearly all actives have a fitted effect of over 45% in size. In short, it runs like this:
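Same-well cytotoxicity: CellTiter-Glo added after the 2 hr room-temperature beta-lactamase substrate step, luminescence measured 30 min later; cells had 5 hr of compound at 37 C.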

Test [14] in a line: qHTS assay to identify small molecule agonists of the TGF-beta/Smad signaling pathway (AID 1346859; active means well fitted activation curve with a large enough effect in the signal ratio in the repeat runs, not every such curve was filed as active; the % refers to the signal ratio; further: series mostly up to about 77 µM). In short, it runs like this: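 Beta-lactamase reporter activity downstream of Smad binding elements was measured in stably transfected HEK 293T cells; compounds were incubated for 5 hr, substrate for 2 hr at room temperature.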
The target in test [15] is Thyrotropin-releasing hormone receptor (Homo sapiens) (UniProt P34981). The test is described as follows: qHTS assay to identify small molecule antagonists of the thyrotropin-releasing hormone receptor (TRHR) signaling pathway (AID 1346877; active means well fitted inhibition curve with a large enough effect in the repeat runs, not every such curve was filed as active; further: series mostly up to about 51 µM). An outline of the steps: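 Antagonist mode: after a 5 min room-temperature compound exposure, cells were stimulated with 1 nM (final) TRH. Dye-loaded TRHR-HEK293 cells were used, and calcium-dependent fluorescence was followed for 3 min, with 15-point titrations run in triplicate.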
Chain of Thyrotropin-releasing hormone receptor (Homo sapiens) (P34981 whole entry, looked up): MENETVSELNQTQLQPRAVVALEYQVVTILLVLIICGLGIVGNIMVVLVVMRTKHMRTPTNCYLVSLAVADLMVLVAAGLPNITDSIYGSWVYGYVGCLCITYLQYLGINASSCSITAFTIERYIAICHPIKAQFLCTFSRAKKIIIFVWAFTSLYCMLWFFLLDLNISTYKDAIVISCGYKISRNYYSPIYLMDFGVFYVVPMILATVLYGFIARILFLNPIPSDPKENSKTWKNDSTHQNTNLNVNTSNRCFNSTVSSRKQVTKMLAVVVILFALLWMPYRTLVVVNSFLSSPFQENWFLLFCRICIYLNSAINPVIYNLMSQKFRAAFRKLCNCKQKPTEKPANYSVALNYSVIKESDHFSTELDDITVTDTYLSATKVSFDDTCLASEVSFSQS

The nature of test [16]: qHTS assay to identify small molecule agonists of the estrogen receptor beta (ER-beta) signaling pathway - cell viability counter screen (AID 1259380). Further: nearly all actives have a fitted effect of over 30% in size. An outline of the steps: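 Cell viability counter screen: CellTiter-Glo luminescence (30 min, room temperature) measured in the same wells as the beta-lactamase readout, after 16 hr compound exposure at 37C of ER-beta-bla HEK293T cells in 2% charcoal-stripped FBS medium.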

Test [17] deals with Progesterone receptor (Homo sapiens) (UniProt P06401). Briefly: qHTS assay to identify small molecule agonists of the progesterone receptor (PR) signaling pathway (AID 1346784; calls by dose curve; further: nearly all actives have a fitted effect of over 30% in size). In short, it runs like this:
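Seed PR-UAS-bla HEK 293T cells (2% charcoal-stripped FBS), incubate 6 hr at 37C; add compounds in DMSO, 16 hr at 37C; add LiveBLAzer B/G substrate, 2 hr RT; read fluorescence intensity.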

Test [18] is described as follows: qHTS assay to identify small molecule antagonists of the progesterone receptor (PR) signaling pathway - cell viability counter screen (AID 1346798). Further: nearly all actives have a fitted effect of over 50% in size. Further: potency means the concentration at half of the fitted maximal effect. An outline of the steps:
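Measures cytotoxicity in parallel with the PR antagonist reporter read: HEK293T PR-UAS-bla cells get compound and R5020 for 16 hr, and remaining viable cells are quantified by CellTiter-Glo luminescence.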

Test [19] can be described thus: qHTS assay to identify small molecule agonists of the progesterone receptor (PR) signaling pathway - cell viability counter screen (AID 1346799; calls by dose curve; further: nearly all actives have a fitted effect of over 45% in size; further: potency means the concentration at half of the fitted maximal effect). An outline of the steps:
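Using the same plates as the PR reporter screen, HEK293T PR-UAS-bla cells received compounds for 16 hr at 37C and were then lysed with CellTiter-Glo; luminescence was read 30 min later at room temperature.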

In test [20] the target is Androgen receptor (Homo sapiens) (UniProt P10275). Briefly: qHTS assay to identify small molecule agonists of the androgen receptor (AR) signaling pathway in the presence of an antagonist (AID 1259381; calls by dose curve; further: nearly all actives have a fitted effect of over 15% in size). In short, it runs like this: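 Agonist-mode confirmation run against 3.0 uM final nilutamide: compounds titrated at 15 concentrations onto MDA-kb2 MMTV-luciferase reporter cells. Luminescence measured with ONE-Glo following 16 hr incubation, 37C, 0% CO2.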
Chain of Androgen receptor (Homo sapiens) (P10275 whole entry, looked up): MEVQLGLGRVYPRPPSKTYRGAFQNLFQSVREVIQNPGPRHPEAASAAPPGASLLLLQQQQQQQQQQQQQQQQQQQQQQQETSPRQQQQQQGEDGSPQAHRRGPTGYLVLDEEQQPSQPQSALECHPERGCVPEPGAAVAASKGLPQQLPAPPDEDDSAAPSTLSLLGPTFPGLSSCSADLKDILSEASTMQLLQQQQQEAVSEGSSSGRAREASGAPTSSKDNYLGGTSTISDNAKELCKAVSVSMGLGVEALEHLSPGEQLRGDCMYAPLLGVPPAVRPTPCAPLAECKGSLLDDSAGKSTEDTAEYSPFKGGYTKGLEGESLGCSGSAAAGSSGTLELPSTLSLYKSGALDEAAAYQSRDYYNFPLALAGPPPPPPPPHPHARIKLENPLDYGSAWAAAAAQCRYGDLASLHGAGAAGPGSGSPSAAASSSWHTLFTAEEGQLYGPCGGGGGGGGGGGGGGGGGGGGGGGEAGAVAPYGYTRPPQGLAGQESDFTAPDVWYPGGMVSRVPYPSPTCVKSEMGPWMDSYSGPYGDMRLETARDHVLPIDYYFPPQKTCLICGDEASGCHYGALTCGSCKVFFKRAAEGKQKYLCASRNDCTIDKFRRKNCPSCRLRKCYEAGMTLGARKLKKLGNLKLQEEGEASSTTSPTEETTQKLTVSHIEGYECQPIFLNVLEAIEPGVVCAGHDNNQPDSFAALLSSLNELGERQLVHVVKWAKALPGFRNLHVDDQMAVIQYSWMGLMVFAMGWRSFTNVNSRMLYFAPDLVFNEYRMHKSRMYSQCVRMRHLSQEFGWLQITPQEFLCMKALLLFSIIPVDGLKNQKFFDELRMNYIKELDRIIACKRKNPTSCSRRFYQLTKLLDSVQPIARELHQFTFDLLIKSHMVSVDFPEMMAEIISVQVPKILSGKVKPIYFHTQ

Chain of Progesterone receptor (Homo sapiens) (P06401 whole entry, looked up): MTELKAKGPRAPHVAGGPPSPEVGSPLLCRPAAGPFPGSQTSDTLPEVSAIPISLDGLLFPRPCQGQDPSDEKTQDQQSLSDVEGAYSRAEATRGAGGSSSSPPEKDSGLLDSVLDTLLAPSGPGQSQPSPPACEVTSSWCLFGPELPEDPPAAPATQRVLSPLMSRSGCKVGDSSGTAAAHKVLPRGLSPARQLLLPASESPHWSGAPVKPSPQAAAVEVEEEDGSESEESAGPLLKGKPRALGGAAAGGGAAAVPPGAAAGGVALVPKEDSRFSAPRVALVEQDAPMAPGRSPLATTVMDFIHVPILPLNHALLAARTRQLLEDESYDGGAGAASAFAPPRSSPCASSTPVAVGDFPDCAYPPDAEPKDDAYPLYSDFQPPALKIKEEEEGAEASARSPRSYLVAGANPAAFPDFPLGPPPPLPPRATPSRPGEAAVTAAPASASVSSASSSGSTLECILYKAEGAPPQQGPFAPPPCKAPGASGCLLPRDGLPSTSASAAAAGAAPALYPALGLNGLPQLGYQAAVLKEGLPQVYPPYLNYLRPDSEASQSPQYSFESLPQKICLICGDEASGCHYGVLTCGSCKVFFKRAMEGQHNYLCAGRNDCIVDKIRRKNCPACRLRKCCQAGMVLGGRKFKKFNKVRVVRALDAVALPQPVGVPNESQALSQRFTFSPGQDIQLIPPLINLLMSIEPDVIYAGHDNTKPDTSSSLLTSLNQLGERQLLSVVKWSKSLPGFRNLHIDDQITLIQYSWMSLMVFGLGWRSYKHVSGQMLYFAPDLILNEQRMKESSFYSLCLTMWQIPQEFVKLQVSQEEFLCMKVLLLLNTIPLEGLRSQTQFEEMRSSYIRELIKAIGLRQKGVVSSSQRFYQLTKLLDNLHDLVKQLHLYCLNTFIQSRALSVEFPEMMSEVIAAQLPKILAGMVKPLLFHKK
Chain of Thyrotropin receptor (Homo sapiens) (P16473 whole entry, looked up): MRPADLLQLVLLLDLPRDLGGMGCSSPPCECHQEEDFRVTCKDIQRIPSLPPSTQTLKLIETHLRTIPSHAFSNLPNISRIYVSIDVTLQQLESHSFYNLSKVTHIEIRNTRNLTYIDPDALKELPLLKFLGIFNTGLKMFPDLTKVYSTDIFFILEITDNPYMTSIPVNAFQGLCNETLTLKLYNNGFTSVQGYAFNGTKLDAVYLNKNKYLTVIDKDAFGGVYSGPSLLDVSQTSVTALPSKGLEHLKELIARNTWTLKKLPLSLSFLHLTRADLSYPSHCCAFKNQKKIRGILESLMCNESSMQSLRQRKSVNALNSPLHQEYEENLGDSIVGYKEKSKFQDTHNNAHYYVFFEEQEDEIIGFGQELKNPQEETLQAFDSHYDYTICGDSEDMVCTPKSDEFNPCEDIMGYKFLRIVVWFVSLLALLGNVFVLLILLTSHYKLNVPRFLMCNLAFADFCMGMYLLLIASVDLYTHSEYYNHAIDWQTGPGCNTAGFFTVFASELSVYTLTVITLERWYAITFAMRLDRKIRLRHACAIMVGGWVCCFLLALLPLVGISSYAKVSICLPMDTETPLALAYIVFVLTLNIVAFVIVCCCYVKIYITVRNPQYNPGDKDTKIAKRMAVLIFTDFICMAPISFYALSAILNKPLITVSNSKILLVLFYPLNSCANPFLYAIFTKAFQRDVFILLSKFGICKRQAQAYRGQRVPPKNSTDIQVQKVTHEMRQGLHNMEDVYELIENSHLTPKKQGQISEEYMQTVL
Chain of Estrogen receptor beta (Homo sapiens) (Q92731 whole entry, looked up): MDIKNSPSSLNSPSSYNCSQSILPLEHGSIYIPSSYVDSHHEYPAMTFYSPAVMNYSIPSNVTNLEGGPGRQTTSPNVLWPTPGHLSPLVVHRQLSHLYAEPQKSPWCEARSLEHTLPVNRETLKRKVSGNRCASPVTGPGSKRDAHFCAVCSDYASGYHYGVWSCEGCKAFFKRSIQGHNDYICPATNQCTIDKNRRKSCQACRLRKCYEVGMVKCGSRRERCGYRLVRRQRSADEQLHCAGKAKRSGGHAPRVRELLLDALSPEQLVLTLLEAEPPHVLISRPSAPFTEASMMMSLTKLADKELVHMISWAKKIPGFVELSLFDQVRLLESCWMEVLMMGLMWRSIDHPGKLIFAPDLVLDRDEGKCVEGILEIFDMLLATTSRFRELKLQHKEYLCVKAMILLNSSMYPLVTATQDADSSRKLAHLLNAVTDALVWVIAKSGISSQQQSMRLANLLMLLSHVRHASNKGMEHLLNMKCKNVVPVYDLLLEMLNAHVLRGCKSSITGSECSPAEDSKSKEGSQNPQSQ

With `CCN1CCCC(OC(=O)C(c2ccccc2)c2ccccc2)C1` (configuration not stated), the Potency result in test [1], in test [2], in test [4], in test [5], in test [6] and in test [7] was “inactive” in each case. For the same compound, the Potency entry in test [9] and in [11] was “inactive” each time. Moreover, the outcome in test [3], in [8], in test [10], in [12], in test [13] and in test [14] was inactive. The call in test [15] was inactive.
Take `CC(=O)CCc1ccc(O)cc1`: the Potency entry in [1], in test [2], in test [4], in [5], in test [16] and in test [6] was “inactive” in each case. The Potency result in [7], in [9], in test [17], in [11], in test [18] and in test [19] was “inactive” throughout. In addition, the outcome in test [8], in [10], in test [12], in [13], in [14] and in test [15] was inactive.
With `OC1OC[C@@H](O)[C@H](O)[C@H]1O` (some centres not stated), the Potency entry in test [1], in [2], in test [4], in [5], in [16] and in test [6] was “inactive” in each case. For the same compound, the Potency entry in test [11], in test [18] and in test [19] was “inactive” each time. Further, the outcome in [10], in test [12], in test [13], in test [14] and in test [15] was inactive.
For `CCCCCCOC(=O)c1ccccc1O`, the Potency entry in test [1], in test [2], in test [4], in test [5], in test [20] and in test [6] was “inactive” throughout. Also, the Potency entry in test [7] and in test [9] was “inactive” in each case. Moreover, the call in test [8], in test [10], in test [12], in [13], in test [14] and in test [15] was inactive. In addition, the Potency in [18] is 24.3 µM (active); in [19], 30.6 µM (active).
Regarding `CNc1ncnc2nc[nH]c12`, the Potency result in test [1], in test [2], in test [5], in test [16], in test [6] and in test [7] was “inactive” throughout. Also, the Potency result in test [9], in test [11], in test [18] and in test [19] was “inactive” in each case. Further, the call in test [8], in [10], in test [12], in test [13], in [14] and in test [15] was inactive.
In the case of `COc1cc(C(=O)N2CCOCC2)cc(OC)c1OC`, the Potency entry in test [1], in [2], in [4], in test [5], in test [6] and in test [18] was “inactive” in each case. For the same compound, in test [19], the Potency result is “inactive”. Moreover, the outcome in test [10], in test [12], in test [13] and in test [14] was inactive.
Take `OCC(CO)(CO)COCC(CO)(CO)CO`: the Potency result in [1], in [2], in test [5], in test [16], in [6] and in test [7] was “inactive” each time. The Potency entry in test [9], in [17], in test [11], in test [18] and in [19] was “inactive” throughout. The compound was called inactive in test [8], in [10], in test [14] and in test [15].
Consider `CCCCCCCCCCCCCCCCCC(=O)OCCCCCCCCCCCCCC(C)C`, for which the Potency result in test [1], in test [2], in [5], in test [16], in test [6] and in [7] was “inactive” throughout. Also, the Potency result in test [9], in test [17], in [11], in test [18] and in [19] was “inactive” throughout. Moreover, the compound was classed as inactive in test [8], in [10], in [12], in test [13], in [14] and in test [15].
